Data reported in PubChem BioAssay AID1159580 (chemical genetic matrix, 2015).
Hit rate of the full screen: of about 5,500 compounds, about 2,000 (36%) were called active. Inconclusive results (about 18%) are left out. No stated cut-off is given here; in the data, active means normalized growth mostly below about 0.91 (no sharp cut-off); inconclusive means no clear call, values can overlap the other calls; inactive means mostly above about 0.92. This is one part of the list.

Test: chemical genetic growth profiling, strain panel (AID 1159580);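 further: tested at 20 µM; growth read once vehicle control cultures reached saturation at 30 °C; 1 = growth at the plate median or of vehicle wells; lower values mean less growth of the strain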
Settings: growth OD
[1] = S. cerevisiae deletion strains, locus YDR150W, strain NUM1, hits give low values
[2] = S. cerevisiae deletion strains, locus YGR078C, strain PAC10, hits give low values
[3] = S. cerevisiae deletion strains, locus YMR307W, strain GAS1, hits give low values
[4] = S. cerevisiae deletion strains, locus YNL128W, strain TEP1, hits give low values
[5] = S. cerevisiae deletion strains, locus YNL322C, strain KRE1, hits give low values
[6] = S. cerevisiae deletion strains, locus YPL055C, strain LGE1, hits give low values
[7] = S. cerevisiae deletion strains, locus YPL241C, strain CIN2, hits give low values

Measured: normalized growth

CNCCc1c[nH]c2ccc(O)cc12
inactive: S. cerevisiae deletion strains, locus YAL040C, strain CLN3, hits give low values 1.01 | S. cerevisiae deletion strains, locus YCL061C, strain MRC1 (second series), hits give low values 1.01 | [1] 0.994 | S. cerevisiae deletion strains, locus YDR363W, strain ESC2, hits give low values 1.01 | S. cerevisiae deletion strains, locus YER002W, strain NOP16, hits give low values 1.01 | [2] 1.02 | [3] 1 | [4] 1 | S. cerevisiae deletion strains, locus YNL175C, strain NOP13, hits give low values 1.01 | S. cerevisiae deletion strains, locus YNL197C, strain WHI3, hits give low values 1.02 | S. cerevisiae deletion strains, locus YNL224C, strain SQS1, hits give low values 1.01 | [5] 1.02 | S. cerevisiae deletion strains, locus YOR083W, strain WHI5 (second series), hits give low values 1.01 | [6] 1.01 | [7] 1

NCCc1cccc(O)c1
inactive: S. cerevisiae deletion strains, locus YAL013W, strain DEP1, hits give low values 1.01 | S. cerevisiae deletion strains, locus YBR021W, strain FUR4, hits give low values 0.972 | S. cerevisiae deletion strains, locus YBR229C, strain ROT2, hits give low values 0.983 | S. cerevisiae deletion strains, locus YCL029C, strain bik1, hits give low values 0.981 | S. cerevisiae deletion strains, locus YDL035C, strain GPR1, hits give low values 1.01 | S. cerevisiae deletion strains, locus YDL074C, strain BRE1, hits give low values 1.01 | S. cerevisiae deletion strains, locus YDL101C, strain DUN1, hits give low values 0.985 | S. cerevisiae deletion strains, locus YDL134C, strain PPH21, hits give low values 0.984 | S. cerevisiae deletion strains, locus YDL185W, strain tfp1, hits give low values 0.989 | S. cerevisiae deletion strains, locus YDL192W, strain arf1, hits give low values 0.979 | S. cerevisiae deletion strains, locus YDR101C, strain arx1, hits give low values 0.985 | [1] 1 | S. cerevisiae deletion strains, locus YDR162C, strain NBP2, hits give low values 0.996 | S. cerevisiae deletion strains, locus YDR318W, strain mcm21, hits give low values 0.983 | S. cerevisiae deletion strains, locus YDR388W, hits give low values 0.981 | S. cerevisiae deletion strains, locus YDR502C, strain sam2, hits give low values 0.992 | S. cerevisiae deletion strains, locus YEL061C, strain CIN8, hits give low values 0.994 | S. cerevisiae deletion strains, locus YER110C, hits give low values 0.985 | S. cerevisiae deletion strains, locus YER155C, strain BEM2, hits give low values 0.951 | S. cerevisiae deletion strains, locus YER167W, strain BCK2, hits give low values 0.982 | S. cerevisiae deletion strains, locus YGL078C, strain dbp3, hits give low values 0.989 | S. cerevisiae deletion strains, locus YGL086W, strain mad1, hits give low values 0.976 | S. cerevisiae deletion strains, locus YGL248W, strain PDE1, hits give low values 0.982 | [2] 1 | S. cerevisiae deletion strains, locus YGR135W, strain pre9, hits give low values 0.982 | S. cerevisiae deletion strains, locus YGR229C, strain SMI1, hits give low values 1.05 | S. cerevisiae deletion strains, locus YGR252W, strain gcn5, hits give low values 0.952 | S. cerevisiae deletion strains, locus YHR030C, strain SLT2, hits give low values 0.994 | S. cerevisiae deletion strains, locus YHR079C, strain IRE1 (second series), hits give low values 0.986 | S. cerevisiae deletion strains, locus YHR094C, strain hxt1, hits give low values 0.992 | S. cerevisiae deletion strains, locus YHR129C, strain ARP1, hits give low values 0.987 | S. cerevisiae deletion strains, locus YHR200W, strain rpn10, hits give low values 0.974 | S. cerevisiae deletion strains, locus YIL066C, strain RNR3, hits give low values 0.996 | S. cerevisiae deletion strains, locus YIL073C, strain SPO22, hits give low values 0.946 | S. cerevisiae deletion strains, locus YIL125W, strain kgd1, hits give low values 0.984 | S. cerevisiae deletion strains, locus YIR030C, strain dcg1, hits give low values 0.991 | S. cerevisiae deletion strains, locus YJL095W, strain BCK1, hits give low values 1 | S. cerevisiae deletion strains, locus YJL134W, strain LCB3, hits give low values 0.992 | S. cerevisiae deletion strains, locus YJL168C, strain set2, hits give low values 0.987 | S. cerevisiae deletion strains, locus YJL187C, strain SWE1 (second series), hits give low values 0.991 | S. cerevisiae deletion strains, locus YJR043C, strain POL32, hits give low values 0.979 | S. cerevisiae deletion strains, locus YJR075W, strain HOC1, hits give low values 0.998 | S. cerevisiae deletion strains, locus YKL009W, strain mrt4, hits give low values 0.965 | S. cerevisiae deletion strains, locus YKL068W, hits give low values 0.992 | S. cerevisiae deletion strains, locus YKL085W, strain MDH1 (second series), hits give low values 0.987 | S. cerevisiae deletion strains, locus YKL085W, strain MDH1, hits give low values 0.987 | S. cerevisiae deletion strains, locus YKL190W, strain CNB1, hits give low values 0.997 | S. cerevisiae deletion strains, locus YKR001C, strain vps1, hits give low values 0.976 | S. cerevisiae deletion strains, locus YLR039C, strain RIC1, hits give low values 0.972 | S. cerevisiae deletion strains, locus YLR058C, strain SHM2, hits give low values 0.992 | S. cerevisiae deletion strains, locus YLR102C, strain apc9, hits give low values 0.99 | S. cerevisiae deletion strains, locus YLR262C, strain YPT6, hits give low values 0.997 | S. cerevisiae deletion strains, locus YLR268W, strain sec22, hits give low values 0.989 | S. cerevisiae deletion strains, locus YLR330W, strain CHS5, hits give low values 0.99 | S. cerevisiae deletion strains, locus YLR342W, strain FKS1 (second series), hits give low values 0.963 | S. cerevisiae deletion strains, locus YLR371W, strain rom2, hits give low values 0.991 | S. cerevisiae deletion strains, locus YLR418C, strain cdc73, hits give low values 0.985 | S. cerevisiae deletion strains, locus YML016C, strain PPZ1, hits give low values 0.985 | S. cerevisiae deletion strains, locus YML032C, strain rad52, hits give low values 0.978 | S. cerevisiae deletion strains, locus YML124C, strain tub3, hits give low values 0.989 | S. cerevisiae deletion strains, locus YMR078C, strain ctf18, hits give low values 0.983 | S. cerevisiae deletion strains, locus YMR223W, strain ubp8, hits give low values 0.979 | S. cerevisiae deletion strains, locus YMR263W, strain SAP30, hits give low values 1 | [3] 0.991 | S. cerevisiae deletion strains, locus YNL067W, strain RPL9B, hits give low values 1.01 | [4] 1.03 | S. cerevisiae deletion strains, locus YNL153C, strain GIM3, hits give low values 0.996 | S. cerevisiae deletion strains, locus YNL233W, strain BNI4, hits give low values 0.989 | S. cerevisiae deletion strains, locus YNL250W, strain rad50, hits give low values 0.984 | S. cerevisiae deletion strains, locus YNL271C, strain bni1, hits give low values 0.991 | S. cerevisiae deletion strains, locus YNL298W, strain CLA4, hits give low values 0.98 | S. cerevisiae deletion strains, locus YNL307C, strain MCK1, hits give low values 0.981 | [5] 0.998 | S. cerevisiae deletion strains, locus YNR052C, strain pop2, hits give low values 0.987 | S. cerevisiae deletion strains, locus YOL006C, strain TOP1, hits give low values 0.986 | S. cerevisiae deletion strains, locus YOL012C, strain htz1 0.834 | S. cerevisiae deletion strains, locus YOL147C, strain pex11, hits give low values 0.986 | S. cerevisiae deletion strains, locus YOR061W, strain CKA2, hits give low values 0.991 | S. cerevisiae deletion strains, locus YOR069W, strain VPS5, hits give low values 0.988 | S. cerevisiae deletion strains, locus YOR136W, strain idh2, hits give low values 0.975 | S. cerevisiae deletion strains, locus YOR144C, strain elg1, hits give low values 0.986 | S. cerevisiae deletion strains, locus YOR184W, strain ser1, hits give low values 0.965 | S. cerevisiae deletion strains, locus YOR316C, strain cot1, hits give low values 0.989 | [6] 1.04 | [7] 1 | S. cerevisiae deletion strains, locus YPR119W, strain clb2, hits give low values 0.992 | S. cerevisiae deletion strains, locus YPR141C, strain kar3, hits give low values 0.988 | S. cerevisiae deletion strains, locus YPR163C, strain tif3, hits give low values 0.984 | S. cerevisiae deletion strains, locus YPR167C, strain met16, hits give low values 0.981 | S. cerevisiae deletion strains, strain wtn01, hits give low values 0.987 | S. cerevisiae strains, strain wild type, hits give low values 1.02
